Results published in the supplement of paper PMC11732987, “Enantioselective OTUD7B fragment discovery through chemoproteomics screening and high-throughput optimisation” (Communications Chemistry, 2025).

What was measured:
Test in all cases: log2 ratio of Biotin-Ahx-Ub-VS probe labelling (fragment/DMSO); higher = less target engagement (more negative = stronger competition), active = hit call of the paper (q ≤ 0.05, log2 ratio ≤ -1)
Details in all cases: compound concentration: 200 uM; treatment time: 3 h
[1] = target: T1, USP42 (UniProt Q9H9J4)
T1 sequence (whole entry): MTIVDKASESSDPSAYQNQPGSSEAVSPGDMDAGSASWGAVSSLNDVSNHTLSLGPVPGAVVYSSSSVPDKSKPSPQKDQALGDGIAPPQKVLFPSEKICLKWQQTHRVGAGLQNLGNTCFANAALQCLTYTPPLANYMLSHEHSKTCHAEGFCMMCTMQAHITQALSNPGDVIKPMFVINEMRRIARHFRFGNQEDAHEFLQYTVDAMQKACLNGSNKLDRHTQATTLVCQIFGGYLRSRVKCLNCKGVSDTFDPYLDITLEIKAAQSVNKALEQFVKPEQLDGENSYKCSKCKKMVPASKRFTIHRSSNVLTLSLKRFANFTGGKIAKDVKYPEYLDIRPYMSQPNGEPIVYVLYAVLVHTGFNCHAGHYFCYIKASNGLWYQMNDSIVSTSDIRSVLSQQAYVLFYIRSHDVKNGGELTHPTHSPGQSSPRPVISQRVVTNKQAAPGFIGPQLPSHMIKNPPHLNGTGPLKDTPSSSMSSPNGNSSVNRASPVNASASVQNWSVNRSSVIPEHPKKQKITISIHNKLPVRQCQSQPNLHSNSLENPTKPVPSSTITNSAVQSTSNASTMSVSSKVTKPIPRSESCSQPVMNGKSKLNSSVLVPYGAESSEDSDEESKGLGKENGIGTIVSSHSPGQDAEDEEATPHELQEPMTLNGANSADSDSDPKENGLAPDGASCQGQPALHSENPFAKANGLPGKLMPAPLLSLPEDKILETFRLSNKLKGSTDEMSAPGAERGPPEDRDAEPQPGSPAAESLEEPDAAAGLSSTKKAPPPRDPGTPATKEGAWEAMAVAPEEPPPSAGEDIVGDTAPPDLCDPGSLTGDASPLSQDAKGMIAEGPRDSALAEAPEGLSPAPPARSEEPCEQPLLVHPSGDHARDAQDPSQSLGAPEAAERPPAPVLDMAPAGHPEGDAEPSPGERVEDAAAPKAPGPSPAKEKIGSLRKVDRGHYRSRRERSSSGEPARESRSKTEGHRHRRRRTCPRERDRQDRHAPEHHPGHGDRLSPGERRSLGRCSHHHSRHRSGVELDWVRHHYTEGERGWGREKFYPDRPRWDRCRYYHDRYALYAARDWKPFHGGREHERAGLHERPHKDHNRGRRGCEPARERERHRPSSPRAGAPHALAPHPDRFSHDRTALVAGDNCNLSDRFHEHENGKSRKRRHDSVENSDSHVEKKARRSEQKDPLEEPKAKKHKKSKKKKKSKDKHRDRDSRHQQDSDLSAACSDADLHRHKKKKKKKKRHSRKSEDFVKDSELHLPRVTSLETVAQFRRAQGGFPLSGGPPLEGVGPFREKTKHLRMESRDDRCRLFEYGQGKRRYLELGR
Summary of the method: (§1)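 Using Biotin-Ahx-Ub-VS at 0.5 µM final for 1 h, DUBs were labelled in HEK293T lysate (495 µg per sample) that had first been treated in triplicate with fragment at 200 µM or vehicle for 3 h. NeutrAvidin enrichment, LysC and trypsin digestion and diaPASEF LC-MS/MS followed. Spectronaut label-free quantities were global-median-normalised. Values are average log2 fragment/vehicle ratios by unpaired t-test, using proteins with ≥2 unique peptides.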

[2] = target: USP46 (UniProt P62068)
Sequence of USP46 (P62068 whole entry): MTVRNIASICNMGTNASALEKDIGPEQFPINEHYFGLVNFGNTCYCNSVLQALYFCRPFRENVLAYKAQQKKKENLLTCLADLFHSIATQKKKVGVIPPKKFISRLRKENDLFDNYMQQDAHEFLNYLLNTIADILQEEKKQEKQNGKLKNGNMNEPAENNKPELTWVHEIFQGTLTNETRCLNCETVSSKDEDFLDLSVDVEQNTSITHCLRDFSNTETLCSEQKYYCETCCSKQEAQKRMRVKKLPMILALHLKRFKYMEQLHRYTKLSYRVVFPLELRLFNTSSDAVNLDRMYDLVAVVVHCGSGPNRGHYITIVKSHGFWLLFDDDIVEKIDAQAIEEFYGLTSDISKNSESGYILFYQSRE
Summary of the method: as §1

[3] = target: T2, USP47 (UniProt Q96K76)
T2 sequence (whole entry): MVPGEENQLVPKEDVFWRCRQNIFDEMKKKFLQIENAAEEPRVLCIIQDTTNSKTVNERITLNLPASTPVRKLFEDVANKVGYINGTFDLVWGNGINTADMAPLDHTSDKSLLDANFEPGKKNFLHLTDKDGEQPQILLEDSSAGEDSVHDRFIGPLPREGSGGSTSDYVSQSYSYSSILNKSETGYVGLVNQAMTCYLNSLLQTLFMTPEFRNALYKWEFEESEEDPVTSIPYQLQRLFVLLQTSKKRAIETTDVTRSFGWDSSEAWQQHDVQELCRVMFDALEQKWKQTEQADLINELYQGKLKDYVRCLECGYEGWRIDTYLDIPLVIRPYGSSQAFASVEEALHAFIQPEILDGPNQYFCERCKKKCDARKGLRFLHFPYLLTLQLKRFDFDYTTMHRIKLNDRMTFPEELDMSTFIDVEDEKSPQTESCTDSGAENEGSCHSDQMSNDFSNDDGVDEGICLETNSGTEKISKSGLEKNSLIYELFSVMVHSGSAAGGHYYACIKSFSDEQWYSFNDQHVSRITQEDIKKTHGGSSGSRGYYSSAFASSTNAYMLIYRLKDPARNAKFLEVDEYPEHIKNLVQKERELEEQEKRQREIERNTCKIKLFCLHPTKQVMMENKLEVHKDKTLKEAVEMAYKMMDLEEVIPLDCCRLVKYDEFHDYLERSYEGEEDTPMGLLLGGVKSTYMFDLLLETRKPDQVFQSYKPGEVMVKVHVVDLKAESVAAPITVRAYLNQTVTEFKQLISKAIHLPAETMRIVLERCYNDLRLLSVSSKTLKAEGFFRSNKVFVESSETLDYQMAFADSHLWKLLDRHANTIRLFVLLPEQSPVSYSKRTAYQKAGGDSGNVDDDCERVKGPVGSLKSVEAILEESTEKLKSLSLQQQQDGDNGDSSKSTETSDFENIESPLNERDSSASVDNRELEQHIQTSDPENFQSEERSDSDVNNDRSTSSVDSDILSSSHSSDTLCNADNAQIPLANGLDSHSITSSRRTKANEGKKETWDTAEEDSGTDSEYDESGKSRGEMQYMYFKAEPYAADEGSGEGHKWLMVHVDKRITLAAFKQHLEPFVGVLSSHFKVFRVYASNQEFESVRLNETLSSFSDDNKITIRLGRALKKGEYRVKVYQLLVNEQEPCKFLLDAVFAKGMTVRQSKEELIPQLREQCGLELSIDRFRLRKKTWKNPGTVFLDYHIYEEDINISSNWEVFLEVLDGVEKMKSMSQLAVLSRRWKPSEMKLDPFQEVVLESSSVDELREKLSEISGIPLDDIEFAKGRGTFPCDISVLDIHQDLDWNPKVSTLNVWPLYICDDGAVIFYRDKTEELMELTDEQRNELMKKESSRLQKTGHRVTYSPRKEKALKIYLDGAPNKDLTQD
Summary of the method: as §1

[4] = target: T3, USP48 (UniProt Q86UV5)
T3 sequence (whole entry): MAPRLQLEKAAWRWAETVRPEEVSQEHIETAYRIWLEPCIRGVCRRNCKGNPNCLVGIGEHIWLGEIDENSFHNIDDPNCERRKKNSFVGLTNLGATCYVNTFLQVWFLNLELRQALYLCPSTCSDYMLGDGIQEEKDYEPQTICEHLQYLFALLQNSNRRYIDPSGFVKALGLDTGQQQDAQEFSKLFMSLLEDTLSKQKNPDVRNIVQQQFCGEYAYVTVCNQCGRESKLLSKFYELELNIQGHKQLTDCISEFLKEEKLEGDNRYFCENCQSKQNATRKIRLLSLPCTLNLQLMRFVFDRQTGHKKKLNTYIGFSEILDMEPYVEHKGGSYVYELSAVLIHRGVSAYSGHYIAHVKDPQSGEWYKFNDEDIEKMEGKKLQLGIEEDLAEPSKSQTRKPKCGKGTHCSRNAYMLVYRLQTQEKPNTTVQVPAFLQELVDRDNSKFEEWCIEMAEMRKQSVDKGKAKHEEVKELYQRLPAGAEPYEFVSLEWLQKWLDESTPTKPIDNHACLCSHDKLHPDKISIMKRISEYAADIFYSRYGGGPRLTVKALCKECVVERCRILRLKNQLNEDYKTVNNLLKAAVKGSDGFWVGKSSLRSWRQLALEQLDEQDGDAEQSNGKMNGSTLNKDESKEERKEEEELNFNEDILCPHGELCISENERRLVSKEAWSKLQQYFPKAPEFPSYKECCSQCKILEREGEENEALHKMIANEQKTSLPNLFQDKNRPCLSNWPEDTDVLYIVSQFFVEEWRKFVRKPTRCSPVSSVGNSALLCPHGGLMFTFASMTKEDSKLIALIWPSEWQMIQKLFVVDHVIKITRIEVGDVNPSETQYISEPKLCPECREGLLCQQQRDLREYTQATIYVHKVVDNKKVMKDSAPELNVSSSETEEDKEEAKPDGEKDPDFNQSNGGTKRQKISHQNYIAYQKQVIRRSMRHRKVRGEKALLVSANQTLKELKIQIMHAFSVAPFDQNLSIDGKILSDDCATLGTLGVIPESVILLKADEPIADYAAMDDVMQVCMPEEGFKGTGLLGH
Summary of the method: as §1

[5] = target: T4, USP5 (UniProt P45974)
T4 sequence (whole entry): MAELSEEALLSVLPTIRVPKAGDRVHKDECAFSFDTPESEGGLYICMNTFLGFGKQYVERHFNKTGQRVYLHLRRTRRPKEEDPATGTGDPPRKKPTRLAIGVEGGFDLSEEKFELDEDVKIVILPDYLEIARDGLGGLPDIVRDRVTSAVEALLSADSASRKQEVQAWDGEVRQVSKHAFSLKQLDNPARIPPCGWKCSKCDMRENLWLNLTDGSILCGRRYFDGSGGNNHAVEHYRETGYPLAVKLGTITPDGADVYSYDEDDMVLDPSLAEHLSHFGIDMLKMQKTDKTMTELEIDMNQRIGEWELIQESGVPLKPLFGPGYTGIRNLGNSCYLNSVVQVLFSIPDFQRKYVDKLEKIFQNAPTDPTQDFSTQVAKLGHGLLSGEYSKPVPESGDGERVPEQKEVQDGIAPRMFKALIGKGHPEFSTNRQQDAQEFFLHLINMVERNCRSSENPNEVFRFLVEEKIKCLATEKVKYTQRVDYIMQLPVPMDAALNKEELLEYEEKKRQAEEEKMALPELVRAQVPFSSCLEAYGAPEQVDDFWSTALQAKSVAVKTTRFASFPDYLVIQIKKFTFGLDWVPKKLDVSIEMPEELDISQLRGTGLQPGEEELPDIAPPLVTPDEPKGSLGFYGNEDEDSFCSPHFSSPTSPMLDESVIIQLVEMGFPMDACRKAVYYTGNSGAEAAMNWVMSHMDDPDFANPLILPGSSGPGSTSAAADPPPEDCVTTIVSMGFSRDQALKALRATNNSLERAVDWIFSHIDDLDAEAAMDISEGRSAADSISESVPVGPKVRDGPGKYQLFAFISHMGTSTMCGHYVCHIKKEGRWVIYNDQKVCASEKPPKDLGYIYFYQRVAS
Summary of the method: as §1

[6] = target: USP54 (UniProt Q70EL1)
Summary of the method: as §1

[7] = target: USP7 (UniProt Q93009)
Sequence of USP7 (Q93009 whole entry, looked up): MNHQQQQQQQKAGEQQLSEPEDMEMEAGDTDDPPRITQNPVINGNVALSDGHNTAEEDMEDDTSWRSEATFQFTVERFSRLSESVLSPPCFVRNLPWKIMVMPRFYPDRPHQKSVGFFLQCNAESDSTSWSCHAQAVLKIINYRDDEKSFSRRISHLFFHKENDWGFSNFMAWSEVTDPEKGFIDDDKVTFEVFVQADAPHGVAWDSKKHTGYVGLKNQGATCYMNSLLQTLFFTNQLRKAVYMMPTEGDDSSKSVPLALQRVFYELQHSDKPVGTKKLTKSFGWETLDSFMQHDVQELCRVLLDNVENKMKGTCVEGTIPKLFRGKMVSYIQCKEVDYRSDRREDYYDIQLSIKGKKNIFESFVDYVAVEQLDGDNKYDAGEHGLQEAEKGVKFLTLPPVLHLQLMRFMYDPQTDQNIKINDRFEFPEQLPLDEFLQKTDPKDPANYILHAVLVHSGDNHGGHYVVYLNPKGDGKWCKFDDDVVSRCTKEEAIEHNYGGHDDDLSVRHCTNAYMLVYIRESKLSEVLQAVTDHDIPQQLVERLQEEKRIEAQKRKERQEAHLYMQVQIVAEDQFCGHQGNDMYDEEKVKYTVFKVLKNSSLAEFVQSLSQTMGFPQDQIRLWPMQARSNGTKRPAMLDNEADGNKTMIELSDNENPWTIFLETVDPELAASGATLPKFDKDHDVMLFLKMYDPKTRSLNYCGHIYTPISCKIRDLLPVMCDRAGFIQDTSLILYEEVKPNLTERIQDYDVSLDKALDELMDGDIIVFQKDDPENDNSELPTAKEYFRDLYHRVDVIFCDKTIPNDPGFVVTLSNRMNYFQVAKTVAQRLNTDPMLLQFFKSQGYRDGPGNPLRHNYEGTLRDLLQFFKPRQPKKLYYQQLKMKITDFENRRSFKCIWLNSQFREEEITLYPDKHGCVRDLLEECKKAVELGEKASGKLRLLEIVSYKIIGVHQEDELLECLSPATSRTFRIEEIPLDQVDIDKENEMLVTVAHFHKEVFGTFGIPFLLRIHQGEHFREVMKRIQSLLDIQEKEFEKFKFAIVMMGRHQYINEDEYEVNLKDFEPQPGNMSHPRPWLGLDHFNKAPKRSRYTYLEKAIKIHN
Summary of the method: as §1

[8] = target: T5, USP8 (UniProt P40818)
T5 sequence (whole entry): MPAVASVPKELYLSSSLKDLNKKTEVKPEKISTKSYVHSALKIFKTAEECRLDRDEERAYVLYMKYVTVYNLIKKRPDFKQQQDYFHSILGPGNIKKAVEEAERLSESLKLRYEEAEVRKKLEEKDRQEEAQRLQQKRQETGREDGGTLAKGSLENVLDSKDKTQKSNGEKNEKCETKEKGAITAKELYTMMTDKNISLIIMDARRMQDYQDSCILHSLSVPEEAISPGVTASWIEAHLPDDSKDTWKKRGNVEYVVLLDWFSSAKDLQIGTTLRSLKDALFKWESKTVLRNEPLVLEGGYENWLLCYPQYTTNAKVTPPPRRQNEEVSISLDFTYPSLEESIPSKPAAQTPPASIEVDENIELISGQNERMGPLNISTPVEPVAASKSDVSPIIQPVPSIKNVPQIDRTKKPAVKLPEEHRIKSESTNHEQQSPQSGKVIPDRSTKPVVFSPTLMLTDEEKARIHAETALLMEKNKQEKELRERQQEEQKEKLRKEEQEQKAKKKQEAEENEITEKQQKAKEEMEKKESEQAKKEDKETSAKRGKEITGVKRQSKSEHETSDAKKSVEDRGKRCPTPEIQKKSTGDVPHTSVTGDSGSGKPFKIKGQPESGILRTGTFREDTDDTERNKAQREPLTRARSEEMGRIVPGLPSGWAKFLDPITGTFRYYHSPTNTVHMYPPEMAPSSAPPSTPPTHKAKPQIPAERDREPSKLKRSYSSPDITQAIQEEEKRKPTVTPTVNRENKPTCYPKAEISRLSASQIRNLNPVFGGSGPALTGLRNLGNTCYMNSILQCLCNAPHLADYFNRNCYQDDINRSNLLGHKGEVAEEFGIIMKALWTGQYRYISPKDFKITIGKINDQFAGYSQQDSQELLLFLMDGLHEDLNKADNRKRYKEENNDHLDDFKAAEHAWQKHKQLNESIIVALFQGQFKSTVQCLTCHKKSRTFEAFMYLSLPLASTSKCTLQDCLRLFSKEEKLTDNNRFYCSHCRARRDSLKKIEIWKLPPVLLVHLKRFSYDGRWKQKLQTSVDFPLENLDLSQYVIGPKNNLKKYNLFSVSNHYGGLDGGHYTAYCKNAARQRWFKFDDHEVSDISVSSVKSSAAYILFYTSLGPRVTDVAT
Summary of the method: as §1

[9] = target: USP9X (UniProt Q93008)
Sequence of USP9X (Q93008 whole entry): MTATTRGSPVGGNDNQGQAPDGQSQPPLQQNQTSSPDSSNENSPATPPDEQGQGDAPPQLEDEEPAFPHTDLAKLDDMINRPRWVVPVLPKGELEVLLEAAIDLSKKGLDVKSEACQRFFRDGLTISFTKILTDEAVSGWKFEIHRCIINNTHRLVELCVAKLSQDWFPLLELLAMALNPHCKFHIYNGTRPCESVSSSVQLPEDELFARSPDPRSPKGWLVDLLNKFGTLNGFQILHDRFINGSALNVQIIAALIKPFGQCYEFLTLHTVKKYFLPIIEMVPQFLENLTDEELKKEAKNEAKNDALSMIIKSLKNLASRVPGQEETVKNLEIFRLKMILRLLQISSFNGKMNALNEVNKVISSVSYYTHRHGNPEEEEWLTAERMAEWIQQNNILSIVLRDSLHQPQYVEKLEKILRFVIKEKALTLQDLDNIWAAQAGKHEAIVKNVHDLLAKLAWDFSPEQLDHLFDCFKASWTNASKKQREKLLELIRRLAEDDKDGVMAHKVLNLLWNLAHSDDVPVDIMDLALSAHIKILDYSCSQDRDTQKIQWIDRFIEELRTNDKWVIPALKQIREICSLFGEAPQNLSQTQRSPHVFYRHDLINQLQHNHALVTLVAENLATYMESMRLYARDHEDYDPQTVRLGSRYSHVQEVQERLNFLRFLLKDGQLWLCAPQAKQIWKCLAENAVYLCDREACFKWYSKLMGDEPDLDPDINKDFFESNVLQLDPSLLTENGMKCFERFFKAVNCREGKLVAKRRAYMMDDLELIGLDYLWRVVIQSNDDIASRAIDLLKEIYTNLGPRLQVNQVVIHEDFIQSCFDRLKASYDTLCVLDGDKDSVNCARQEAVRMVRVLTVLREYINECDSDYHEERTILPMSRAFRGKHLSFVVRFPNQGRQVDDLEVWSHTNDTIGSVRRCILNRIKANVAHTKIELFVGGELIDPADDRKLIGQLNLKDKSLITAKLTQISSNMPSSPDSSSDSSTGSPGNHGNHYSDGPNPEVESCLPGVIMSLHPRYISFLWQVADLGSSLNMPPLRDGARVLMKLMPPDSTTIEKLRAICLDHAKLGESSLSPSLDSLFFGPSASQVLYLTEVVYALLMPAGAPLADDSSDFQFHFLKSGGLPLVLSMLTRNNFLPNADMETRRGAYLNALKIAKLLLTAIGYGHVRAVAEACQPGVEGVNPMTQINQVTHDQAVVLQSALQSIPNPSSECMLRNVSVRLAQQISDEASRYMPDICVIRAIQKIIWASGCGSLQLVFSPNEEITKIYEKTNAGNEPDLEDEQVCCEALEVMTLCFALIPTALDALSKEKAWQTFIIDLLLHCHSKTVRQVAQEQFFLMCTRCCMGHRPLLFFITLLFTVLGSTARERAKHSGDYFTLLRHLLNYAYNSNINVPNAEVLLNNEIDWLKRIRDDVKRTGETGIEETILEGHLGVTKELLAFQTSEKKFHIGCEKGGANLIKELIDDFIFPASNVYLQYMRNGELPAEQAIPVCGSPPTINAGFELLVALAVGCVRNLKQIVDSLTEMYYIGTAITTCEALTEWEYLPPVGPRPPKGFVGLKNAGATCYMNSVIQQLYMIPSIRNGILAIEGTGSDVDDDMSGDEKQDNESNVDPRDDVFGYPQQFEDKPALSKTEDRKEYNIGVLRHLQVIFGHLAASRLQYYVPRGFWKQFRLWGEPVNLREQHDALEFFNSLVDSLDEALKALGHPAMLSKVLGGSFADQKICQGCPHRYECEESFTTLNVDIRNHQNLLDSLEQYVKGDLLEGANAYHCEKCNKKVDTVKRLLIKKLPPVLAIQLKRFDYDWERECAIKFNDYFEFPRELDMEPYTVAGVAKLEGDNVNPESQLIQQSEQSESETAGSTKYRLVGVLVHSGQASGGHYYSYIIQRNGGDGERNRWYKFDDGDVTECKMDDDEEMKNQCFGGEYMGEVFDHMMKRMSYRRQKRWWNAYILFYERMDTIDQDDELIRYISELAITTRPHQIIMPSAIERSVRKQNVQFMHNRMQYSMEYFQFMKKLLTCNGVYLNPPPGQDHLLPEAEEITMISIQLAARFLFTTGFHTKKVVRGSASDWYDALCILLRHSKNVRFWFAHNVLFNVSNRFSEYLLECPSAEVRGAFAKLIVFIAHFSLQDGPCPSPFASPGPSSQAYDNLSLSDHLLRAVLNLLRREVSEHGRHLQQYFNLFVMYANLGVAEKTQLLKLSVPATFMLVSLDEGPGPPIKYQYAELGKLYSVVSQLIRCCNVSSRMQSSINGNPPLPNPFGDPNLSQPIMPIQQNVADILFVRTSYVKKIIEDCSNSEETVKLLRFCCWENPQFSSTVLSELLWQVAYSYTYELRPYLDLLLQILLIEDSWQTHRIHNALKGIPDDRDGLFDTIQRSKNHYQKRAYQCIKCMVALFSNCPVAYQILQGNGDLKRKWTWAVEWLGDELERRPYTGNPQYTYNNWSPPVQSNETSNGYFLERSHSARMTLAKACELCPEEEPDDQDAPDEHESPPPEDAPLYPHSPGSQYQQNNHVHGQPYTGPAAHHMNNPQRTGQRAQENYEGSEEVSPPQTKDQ
Summary of the method: as §1

[10] = target: UniProt O00487
Sequence of UniProt O00487 (O00487 whole entry): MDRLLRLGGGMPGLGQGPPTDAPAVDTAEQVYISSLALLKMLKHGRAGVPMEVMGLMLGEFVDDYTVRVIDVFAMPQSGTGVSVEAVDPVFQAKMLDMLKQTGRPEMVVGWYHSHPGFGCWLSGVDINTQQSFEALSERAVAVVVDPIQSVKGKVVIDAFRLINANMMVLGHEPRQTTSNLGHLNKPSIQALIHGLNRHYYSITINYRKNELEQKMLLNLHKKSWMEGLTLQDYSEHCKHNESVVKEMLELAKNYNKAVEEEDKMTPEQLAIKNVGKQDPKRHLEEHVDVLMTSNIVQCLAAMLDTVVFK
Summary of the method: as §1

Measured: log2 ratio of Biotin-Ahx-Ub-VS probe labelling

NS(=O)(=O)c1ccc(Cl)c(NC(=O)CCl)c1
inactive: [1] 0.0225 | [2] -0.123 | [3] -0.247 | [4] -0.536 | [5] 0.233 | [6] -0.00214 | [7] -0.207 | [8] -0.125 | [9] -0.31 | [10] -0.0819

O=C(CCl)NC1CCCCNC1=O (stereo not given)
inactive: [1] 0.0716 | [2] -0.113 | [3] -0.161 | [4] -0.154 | [5] -0.327 | [6] 0.114 | [7] -0.264 | [8] -0.134 | [9] -0.297 | [10] -0.13

O=C(CCl)Nc1cccc(C(=O)N2CCSCC2)c1
inactive: [1] 0.397 | [2] -0.00544 | [3] 0.175 | [4] -0.0892 | [5] -0.171 | [6] -0.177 | [7] -0.299 | [8] -0.00928 | [9] -0.091 | [10] 0.0356
